Compound activity deposited in PubChem BioAssay by National Center for Advancing Translational Sciences (NCATS).
IL-1B inflam inh = inflammasome signaling inhibition, IL-1 beta readout. AID 743279. THP-1 LPS/ATP IL-1B secretion, AlphaLISA, 16 h; active compounds read low. activity change, % at 57.5 µM. hit rate 4.7% among 360,000; in the data active means activity change below about -50%; inconclusive means mostly about -30% to -49%
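THP-1 cells pretreated 1 hr with compounds (up to 57.5 uM final), then stimulated with LPS (250 ng/mL final) plus ATP (1.25 mM final); secreted IL-1B measured by AlphaLISA after 16 hr, decreased signal indicating inhibition.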
TDP1 cell noCPT = qHTS for Inhibitors of human tyrosyl-DNA phosphodiesterase 1 (TDP1): qHTS in cells in absence of CPT; DT40 Tdp1-/- hTDP1 cells, no CPT, ATP luminescence, 48 h; Potency, µM (top dose mostly 46.2 µM), inactives show at the top dose activity change, negative = growth inhibition, hits mostly inhibitors; AID 686978, 2013; hit rate 15% among 420,000; further: potency means the concentration at half of the fitted maximal effect; nearly all actives have a fitted effect of over 55% in size
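Chicken DT40 Tdp1-/- cells complemented with human TDP1, screened without camptothecin (DMSO vehicle only), 400 cells/well. Compounds pin-transferred, cells incubated at 37 °C for at least 48 hr. Growth read as ATP-dependent luminescence (CellTiter-Glo, 30 min at RT).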
12-LOX inh = inhibitors of human 12S-lipoxygenase ALOX12. P18054. purified 12hLO, xylenol orange hydroperoxide absorbance. Potency, µM (top dose mostly 108 µM), for the others: at the highest dose activity change, negative = inhibition, actives largely listed as inhibitors. hit rate 1.1% among 580,000. AID 1671190; further: potency means the concentration at half of the fitted maximal effect
Target sequence (P18054 whole entry, looked up): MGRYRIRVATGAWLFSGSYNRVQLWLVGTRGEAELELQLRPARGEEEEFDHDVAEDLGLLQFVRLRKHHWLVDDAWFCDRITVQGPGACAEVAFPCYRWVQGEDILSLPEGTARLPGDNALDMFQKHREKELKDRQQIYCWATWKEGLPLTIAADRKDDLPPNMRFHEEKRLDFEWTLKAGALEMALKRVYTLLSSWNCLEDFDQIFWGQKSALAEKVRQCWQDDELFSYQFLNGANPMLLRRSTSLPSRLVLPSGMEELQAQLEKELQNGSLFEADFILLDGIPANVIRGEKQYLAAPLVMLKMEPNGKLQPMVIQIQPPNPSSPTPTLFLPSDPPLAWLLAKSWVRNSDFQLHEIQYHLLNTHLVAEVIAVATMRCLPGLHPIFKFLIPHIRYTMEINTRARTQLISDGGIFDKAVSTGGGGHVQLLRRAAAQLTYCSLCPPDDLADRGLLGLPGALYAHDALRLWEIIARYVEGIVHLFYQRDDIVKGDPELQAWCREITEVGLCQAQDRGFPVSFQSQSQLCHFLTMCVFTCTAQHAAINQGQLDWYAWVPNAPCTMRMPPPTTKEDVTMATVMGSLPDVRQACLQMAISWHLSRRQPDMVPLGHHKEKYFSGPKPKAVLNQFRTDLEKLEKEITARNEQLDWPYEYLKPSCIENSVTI
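Purified human 12hLO at 150 nM in 25 mM Hepes, 0.01% Triton X-100, pH 7.0, preincubated 15 min at room temperature with compound. Reaction started with 40 uM arachidonic acid, 30 min at room temperature. Hydroperoxide measured by Fe-xylenol orange, 573/405 nm absorbance ratio.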
TDP1 cell CPT = DT40-hTDP1 cell growth loss with CPT; chicken DT40 Tdp1-/-;hTDP1 cells + 20 nM CPT, ATP luminescence, 48 h; Potency, µM (titrated, usually from 46.2 µM), for the others: at the top dose activity change, negative = growth inhibition, hits mostly inhibitors; hit rate 12% among 420,000; AID 686979; further: potency means the concentration at half of the fitted maximal effect; nearly all actives have a fitted effect of over 55% in size
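Chicken DT40 Tdp1-/- cells stably complemented with human TDP1 were seeded at 400 cells/well in medium containing 20 nM camptothecin, exposed to pin-transferred compounds, and grown at 37 °C for at least 48 hr. Viability was read as ATP luminescence.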
HT1080 IDH1KD tx = toxicity to HT-1080 IDH1 knockdown cells (counter line). AID 686971. HT-1080 IDH1 knockdown viability, ATP luminescence, 48 h. Potency, µM (series often up to 46.1 µM), inactives show top-dose activity, negative = toxicity, most hits filed as cytotoxic. hit rate 2% among 360,000;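 further: potency means the concentration at half of the fitted maximal effect; 0% = DMSO wells and -100% = cell-free medium wells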
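Viability of IDH1-knockdown HT-1080 fibrosarcoma cells was assessed by CellTiter-Glo after 48 h at 37 °C with titrated compound; concentration-effect curves were classified by fit quality and response size.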
HT1080-NT tox = kills 2HG-producing HT-1080-NT fibrosarcoma cells; HT-1080-NT fibrosarcoma viability, CellTiter-Glo ATP luminescence, 48 h; hit rate 1.6% among 360,000; AID 686970; Potency, µM (titrated, usually from 46.1 µM), for inactives: top-dose activity, negative = less viability, most hits filed as cytotoxic;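 further: NT is the 2HG producing partner of a matched IDH1 knockdown line; potency means the concentration at half of the fitted maximal effect; 0% = DMSO-treated cells and -100% = media-only wells without cells; nearly all actives have a fitted effect of over 55% in size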
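Luminescent CellTiter-Glo readout after 48 hours of compound exposure at 37 degrees C defined viability of HT-1080-NT cells. Activity was normalized to DMSO wells and cell-free media wells; concentration-response curves were fitted and assigned curve classes.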
Numbers without * were called inactive; ? = inconclusive; / = not tested or not shown; [ ] = another dose, or the depositor's remark. Only a selection was taken, and hits are over-represented in it overall. Unless noted, the call rests on the fitted dose curve; in most records, active means well fitted curve in the direction sought with a large enough effect; inconclusive means small, poorly fitted or top-dose-only effect, or another doubt; inactive means no such curve, though single readings can be large; an effect the other way counts as inactive or inconclusive. Unless noted, on the % scale 0 is the no-effect control and ±100 the full control effect.

SMILES	IL-1B inflam inh	TDP1 cell noCPT	12-LOX inh	TDP1 cell CPT	HT1080 IDH1KD tx	HT1080-NT tox
CCN(CC)S(=O)(=O)c1cccc(NC(=O)C(=O)c2c(-c3ccccc3)cc3ccccn23)c1	29	23µM*	0%	?	-1%	0%
O=C(O)c1ccccc1C(=O)NNC(=O)C(c1ccccc1)c1ccccc1	-19	16%	-3%	-1%	15%	6%
Cc1ccc(S(=O)(=O)N2CCN(C(=O)NC(C)CCc3ccccc3)CC2)cc1 (centres undefined)	/	/	-16%	/	/	/
O=C(N/N=C\C=C\c1ccco1)c1cc(-c2ccc3ccccc3c2)n[nH]1	-23	?	40µM*	?	-8%	-20%
CC1=C(c2ccc(Cl)cc2)S(=O)(=O)N=C1N1CCN(c2cccc(C(F)(F)F)c2)CC1	/	21µM*	?	8.2µM*	/	/
COC(=O)c1ccc(CSc2ccc3nnc(-c4ccc(OC)c(OC)c4)n3n2)o1	0	10µM*	-15%	?	3%	6%
N#C/C(=C(/O)COc1ccc(Cl)cc1)c1nc2ccccc2s1	19	9.2µM*	-7%	?	-6%	-9%
COc1ccc(-c2cc(C[C@@H]3C[C@H](NCc4ccncc4)C3(C)C)no2)cc1	/	/	19%[176 µM]	/	/	/
O=C(C1CCC(=O)N(C2CCCC2)C1)N1CCN(c2ccccc2Cl)CC1 (centres undefined)	16	5%	7%	-22%	1%	-1%
CCN(c1ccc(C)cc1)S(=O)(=O)c1nnc(NC(=O)C2CCCCC2)s1	/	10µM*	-9%	?	/	/
COc1ccc2oc(=O)cc(CN3CCN(C(=O)c4c(F)cccc4F)CC3)c2c1	/	/	-4%	/	/	/
CCOC(=O)N1CCc2c(sc3ncn(C)c(=O)c23)C1	/	-16%	16%	10%	18%	26%
Cc1nc(N2CCN(Cc3ccccc3)CC2)c(C#N)c2c1COC(C)(C)C2	-2	26µM*	-4%	?	-4%	-2%
Cc1ccc(OCCn2c(Br)nc3c2c(=O)n(C)c(=O)n3C)cc1	-7	18µM*	-1%	12µM*	0%	0%
Cc1n(Cc2ccccc2)c2ccccc2[n+]1Cc1ccccc1	-72*	0.73µM*	-22%	1.2µM*	?	-16%
Cc1ccc(NS(=O)(=O)c2cc([N+](=O)[O-])ccc2N/N=C/c2ccccc2)c(C)c1	/	/	0%	/	/	/
O=C1CC2CCCC(C1)N2C(=O)N1CCCC1	/	/	19%[176 µM]	/	/	/
COC(=O)c1ccc2c(c1)N(Cc1ccc(F)cc1Cl)C(=O)c1ccccc1S2(=O)=O	/	/	-1%	/	/	/
O=C(O)c1ccccc1C(=O)OCc1c(-c2ccccc2)ncc2ccccc12	39	-13%	?	?	0%	0%
Cc1ccc(S(=O)(=O)N/N=C/c2cc(Br)c(C)o2)cc1	12	?	?	16µM*	15%[9.24 µM]	5%
CCCS(=O)(=O)N1CCC(C(=O)NCCCN2CCC(Cc3ccccc3)CC2)CC1	11	-11%	-16%	-12%	-7%	-1%
O=C(Nc1ccccc1)Nc1ccncc1	0	21µM*	0%	?	-11%	-17%
O=C(N/N=C\c1cc(Br)c(Br)o1)c1cncc(Br)c1	10	?	4%	?	-9%	-26%
Cc1cc(C(=O)OCC(=O)Nc2sc3c(c2C#N)CCC(C)C3)c2ccccc2n1 (centres undefined)	52	2%	40µM*	13%	-5%	16%
